In the library only some 3.1% were active in any assay of this set; here they are far more common.
NCF1 inh = p47phox/p22phox peptide binding inhibitors, primary screen, biochemical, uHTS, NADPH oxidase regulatory subunit; fluorescence polarization, 2 h; inhibition, % at 24.7 µM; 220,000 tested, 0.53% active; AID 1274, 2008;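 active = inhibition above about 30%, limit read from the data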;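 also: 0% = p47phox with labelled peptide and 100% = labelled peptide alone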
Target sequence (P14598 whole entry, looked up): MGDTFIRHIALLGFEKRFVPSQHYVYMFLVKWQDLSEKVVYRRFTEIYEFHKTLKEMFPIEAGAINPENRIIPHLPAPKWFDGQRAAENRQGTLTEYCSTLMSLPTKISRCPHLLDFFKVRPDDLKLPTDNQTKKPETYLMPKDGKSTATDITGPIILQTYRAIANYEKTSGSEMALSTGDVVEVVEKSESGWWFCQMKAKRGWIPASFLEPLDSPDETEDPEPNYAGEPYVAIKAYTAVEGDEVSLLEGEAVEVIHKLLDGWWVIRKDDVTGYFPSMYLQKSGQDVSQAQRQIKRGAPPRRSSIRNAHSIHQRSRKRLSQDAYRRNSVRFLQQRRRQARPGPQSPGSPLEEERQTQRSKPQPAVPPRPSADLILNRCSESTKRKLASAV
Mcl1 Bid PPI = Mcl-1/Bid binding inhibitors, primary screen, biochemical, TR-FRET, 1536-well. Induced myeloid leukemia cell differentiation protein Mcl-1 (Homo sapiens), Q07820. TR-FRET Mcl-1/Bid-Dy647 peptide binding. inhibition, % at 21.7 µM. 220,000 tested, 0.97% active. AID 1021, 2008;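 active = compounds that cut the binding signal by more than half at the single screening dose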;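 also: His-tagged Mcl-1 with europium anti-His antibody binding Bid BH3 peptide; 0% = Mcl-1 plus peptide wells and 100% = peptide-only wells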
Mcl-1 Bim block = inhibitors of Bim peptide binding to Mcl-1, primary screen, biochemical, bead-based flow cytometry, multiplex; Induced myeloid leukemia cell differentiation protein Mcl-1 (Homo sapiens), Q07820; Bim peptide-Mcl-1 binding; inhibition, % at 10 µM; 190,000 tested, 0.1% active; AID 1009, 2008; in the data active = inhibition above about 40%;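 also: 0% = no compound tracer wells and 100% = peptide blocker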
Mcl1-Noxa inh = Mcl-1/Noxa binding inhibitors, primary screen, biochemical, TR-FRET, 1536-well; Induced myeloid leukemia cell differentiation protein Mcl-1 (Homo sapiens), Q07820; TR-FRET Mcl-1/Noxa peptide binding, 2 h; inhibition, % at 21.7 µM; 220,000 tested, 1.5% active; AID 1022, 2008;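 active = compounds that cut the protein-peptide binding signal by more than 50% relative to plate controls in a single-dose test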;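 also: His-tagged Mcl-1 with rhodamine Noxa BH3 peptide and terbium anti-His antibody; 0% = Mcl-1 plus Noxa peptide wells and 100% = peptide-only wells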
14-3-3 Bad PPI = inhibitors of 14-3-3 zeta/Bad binding, primary screen, biochemical, TR-FRET, bovine 14-3-3 zeta; 14-3-3 protein zeta/delta (Bos taurus), P63103; TR-FRET 14-3-3zeta/Dy647-pBad peptide displacement, 1 h; inhibition, % at 21.7 µM; 220,000 tested, 0.71% active; AID 781, 2007;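 active = inhibition above about 70%, limit read from the data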;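 also: 0% = full 14-3-3 plus peptide FRET controls and 100% = background without 14-3-3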
Numbers without * were called inactive; . = no result shown; [ ] = remark or other dose.

SMILES	NCF1 inh	Mcl1 Bid PPI	Mcl-1 Bim block	Mcl1-Noxa inh	14-3-3 Bad PPI
O=C(CS(=O)CC(=O)N(c1ccccc1)C(C(=O)NC1CCCCC1)c1ccco1)Nc1ccc(F)cc1 (stereo not drawn)	5	-32	1	13	-16
COc1cc(CN2CCN(c3ccccc3F)CC2)cc(OC)c1O	9	44	-3	23	30
CCN(CC)c1ccc(NC(=O)Cn2c(C(C)NC(=O)c3ccc(C)cc3)nc3ccccc32)cc1 (stereo not drawn)	.	90*	4	32	95*
COc1cc(C(=O)OC(C)CN2CCN(C)CC2)cc(OC)c1OC (stereo not drawn)	9	-2	3	23	50
Cc1ccccc1-c1ccc(Nc2ccc(N3CCOCC3)cc2)nn1	12	12	1	69*	43
NNC(=S)NCc1ccccc1	-9	-158	.	3	-2
Cc1cc(-c2ccccc2)nc(=O)[nH]1	-5	37	-1	15	74*
Cc1cccc(SC2CCN(Cc3nc(CC4CC4)no3)CC2)c1	41*	-38	-5	2	-5
O=C(COC(=O)C12CC3CC(CC(Br)(C3)C1)C2)Nc1cccnc1Cl	-5	-8	-1	6	-6
N=C(N)SCP(=O)(c1ccccc1)c1ccccc1	-2	56*	.	9	-1
O=C(CC1S/C(=N/N=C/c2c[nH]c3ccc(OCc4ccccc4)cc23)NC1=O)Nc1ccccc1 (stereo not drawn)	11	58*	-5	67*	6
O=C1C(c2c(O)[nH]c3ccccc23)=Nc2ccccc21	93*	-1	0	5	2
CC(=O)Nc1ccc(S(=O)(=O)N(CC(=O)Nc2cc(C)on2)Cc2ccc(F)cc2)cc1	-10	3	.	29	8
O=[N+]([O-])c1cccc(-c2nnc3ccccn23)c1	4	26	.	-26	-1
COc1cc(CN2CCC(C(=O)N3CCN(c4ccccc4F)CC3)CC2)cc(OC)c1O	-4	51*	0	29	54
O=C(Nc1ncn[nH]1)c1ccc(S(=O)(=O)N2CCOCC2)cc1	-15	-20	2	-6	-6
O=C(COC(=O)/C=C/c1ccc(OC(F)F)cc1)NCCN1C(=O)CSC1=O	46*	-50	-7	37	5
Cc1cccc(NC(=O)C2C(C(=O)O)C3C=CC2C32CC2)c1C (stereo not drawn)	-1	97*	-4	13	-3
O=[N+]([O-])c1ccc(OCCO)nc1	-6	10	.	-11	5
O=C1CCCC2=C1C(c1cccs1)Nc1ccc3ncccc3c12 (stereo not drawn)	-59	-22	1	13	-5
Cc1c(CCC(=O)O)c(=O)oc2c(C)c(OCc3cc4c(cc3Cl)OCO4)ccc12	3	-31	.	58*	-5
COC(=O)c1cc(Nc2cc(C)c3c(O)cccc3n2)cc(C(=O)OC)c1	-21	-18	.	56*	7
Cc1cccc(NC2=C(NC(=O)c3ccccc3)C(=O)c3ccccc3C2=O)c1	11	-1	-4	94*	8
Cc1cccc(C)c1NC(=O)C1(N2CCN(C(=O)c3ccco3)CC2)CCCCC1	-5	-4	-2	11	6
COc1ccc(C(=O)Nc2ccccc2C(=O)NC(Cc2ccc(O)cc2)C(=O)NNC(=O)c2ccccc2)cc1 (stereo not drawn)	-4	-10	0	15	-6
SMILES	NCF1 inh	Mcl1 Bid PPI	Mcl-1 Bim block	Mcl1-Noxa inh	14-3-3 Bad PPI
CC(=O)Nc1ccc(Nc2nc(C)nc3c2oc2ccccc23)cc1	-11	-23	1	4	-1
CC12CCC(C(=O)N3CCCCCC3)(OC1=O)C2(C)C (stereo not drawn)	-16	-23	0	-5	-12
CCOC(=O)c1ccc(N2N=C(C)/C(=C/C=C/c3ccco3)C2=O)cc1	17	-13	0	32	-7
COCCN1Cc2cccc(C(=O)Nc3cccc(C)c3C)c2C1=O	-14	91*	-3	90*	-1
COc1ccc(-c2cc(=O)oc3cc(OCC(C)=O)ccc23)cc1	3	-19	-1	-1	-25
O=C1Nc2ccccc2/C1=C/c1cccnc1	-2	-22	-3	-19	-10
CC1(C)C(=O)Nc2ccccc2N1C(=O)COC(=O)C1CCCCC1	32*	-3	-5	-1	-6
Cc1cccc(N(C)S(=O)(=O)c2ccc3[nH]cc(C(=O)N4CCOCC4)c(=O)c3c2)c1	-10	51*	-1	50	33
O=C(Nc1nnc(C(F)(F)F)s1)c1cccnc1	-1	5	-6	13	20
O=C(COc1ccc2c(c1)CCC2)N1CCc2ccccc21	-13	90*	2	49	1
Cc1ccc(C(=O)NC2(C(F)(F)F)N=C3SCCN3C2=O)cc1 (stereo not drawn)	-11	-23	0	-3	74*
Cc1cc(Br)cnc1NC(=S)Nc1ccc(F)cc1F	-4	-23	-1	15	-2
O=C(/C=C1\NC2(CCCC2)Cc2ccccc21)C(=O)N/N=C/c1ccc(O)c(O)c1	-35	-58	0	89*	5
Cn1cc(Br)c(C(=O)NNC(=O)c2ccc(Cl)cc2)n1	-6	-33	-5	7	-12
CC(C)CC(=O)Nc1ncc([N+](=O)[O-])s1	-11	-26	.	50	8
Cc1ccccc1N=CC1=C(O)c2ccccc2C1=O	-4	10	13	12	4
Cc1sc2cc(-c3cccc([N+](=O)[O-])c3)c(-c3cccc([N+](=O)[O-])c3)c[n+]2c1C	-21	12	-1	26	-14
CCC(=O)Nc1cc(-c2cc3ccccc3oc2=O)ccc1OC	-7	-30	0	-10	-10
COC(=O)C(Cc1ccccc1)NC(=S)NC(=O)c1ccccc1 (stereo not drawn)	-6	-17	1	1	-12
CC1CCN(CCOCCOc2ccc(Cl)cc2Br)CC1	1	38	0	13	36
Cc1cc(N)ccc1N1CCCC1	97*	-24	32	83*	97*[fluorescence artefact?]
O=C(Cc1ccc(F)cc1)Nc1nnc(SCC(=O)NC2CCCC2)s1	-6	72*	0	1	-7
S=C(NCCc1ccccc1)Nc1cnc2ccccc2c1	-9	-12	0	10	-27
CCOC(=O)C1CCCN(CC(=O)NC2CC2)C1 (stereo not drawn)	6	40	-9	27	77*
O=C(CSc1nc2ccccc2s1)NC(=O)NCc1ccco1	-12	-25	-2	54*	12
CCN(CC)S(=O)(=O)c1cccc(C(=O)N[C@H](C(=O)O)C(C)C)c1	92*	7	-2	3	16
CCCCCCN1C=C/C(=C\C=C(C#N)C#N)c2ccccc21	128*	-42	2	-25	-5
CCn1c2ccccc2c2cc(NC(=O)COC(=O)c3cc(Cl)c(N)cc3OC)ccc21	-22	-56	.	24	-3

Bioassay records: PubChem, several laboratories
